12-hLO inh = blocks human 12-lipoxygenase activity. P18054. purified 12-hLO, xylenol orange hydroperoxide absorbance. Potency, µM (doses to about 57.1 µM), for the others: top-dose activity change, negative = inhibition, usual class: inhibitors. 150,000 tested, 0.12% active. AID 1452; also: nearly all actives have a fitted effect of over 55% in size
Target sequence (P18054 whole entry, looked up): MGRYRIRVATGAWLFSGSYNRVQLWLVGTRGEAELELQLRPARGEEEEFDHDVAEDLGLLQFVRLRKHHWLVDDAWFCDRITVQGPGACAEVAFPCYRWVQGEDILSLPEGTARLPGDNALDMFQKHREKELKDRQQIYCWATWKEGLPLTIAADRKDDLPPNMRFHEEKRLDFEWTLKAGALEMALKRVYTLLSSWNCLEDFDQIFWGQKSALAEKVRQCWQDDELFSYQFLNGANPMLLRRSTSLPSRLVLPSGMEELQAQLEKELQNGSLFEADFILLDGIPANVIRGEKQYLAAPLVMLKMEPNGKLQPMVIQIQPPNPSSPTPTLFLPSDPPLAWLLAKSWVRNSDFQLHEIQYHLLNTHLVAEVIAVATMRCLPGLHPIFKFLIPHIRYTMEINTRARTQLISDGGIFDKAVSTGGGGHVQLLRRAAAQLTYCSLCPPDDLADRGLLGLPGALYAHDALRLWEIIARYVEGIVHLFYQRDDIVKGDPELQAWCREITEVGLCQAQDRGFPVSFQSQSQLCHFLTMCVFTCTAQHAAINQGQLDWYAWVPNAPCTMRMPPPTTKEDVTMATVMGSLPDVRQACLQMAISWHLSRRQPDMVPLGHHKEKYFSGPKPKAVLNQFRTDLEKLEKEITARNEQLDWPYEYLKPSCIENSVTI
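Hydroperoxide output read as Fe(III)-xylenol orange absorbance, 573-to-405 nm ratio, after 30 min reaction with 40 uM arachidonic acid. Enzyme: 150 nM purified human 12hLO, 15 min compound preincubation; 25 mM Hepes pH 7.0, room temperature.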
p53ts 32C tox = cytotoxicity in p53ts cells at permissive temperature | H1299-p53A138V at 32C, ATP luminescence viability, 24 h | Potency, µM (doses to about 46.1 µM), without a hit: top-dose activity change, negative = cytotoxicity, hits mostly cytotoxic | 130,000 tested, 0.93% active | AID 924;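 also: 0% = DMSO and -100% = full killing by reference compound; nearly all actives have a fitted effect of over 55% in size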
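ATP-content luminescence (ATPlite) read-out after 24 h compound exposure at 32C in H1299-p53A138V cells (600/well). Tested up to 46 uM. Normalized to DMSO (0%) and 100 uM tamoxifen (100% killing); Hill-fit AC50.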
p53ts 39C kill = cytotoxicity in p53ts cells at nonpermissive temperature; H1299-p53A138V viability at 39C, ATP luminescence, 24 h; Potency, µM (titrated, usually from 46.1 µM), inactives show top-dose activity change, negative = cell killing, hits mostly cytotoxic; 130,000 tested, 1.5% active; AID 902; also: nearly all actives have a fitted effect of over 55% in size
HPGD block = blocks human HPGD enzyme activity; P15428; Potency, µM, for inactives: at the highest dose activity change, negative = inhibition, most hits filed as inhibitors; purified HPGD, NADH fluorescence kinetic, PGE2 substrate; 150,000 tested, 4.3% active; active = well fitted inhibition curve with a large enough effect, not every such curve was filed as active; inconclusive = small, poorly fitted or top-dose-only effect, or another doubt; inactive = no such curve, though single readings can be large or run the other way
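20 nM HPGD preincubated 15 min at room temperature with compound in 50 mM Tris-HCl pH 8, 0.01% Tween 20. Started with 1 mM NAD+ and 30 uM prostaglandin E2; NADH fluorescence (360/450 nm) read 5 times over 30-s intervals, last minus first.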
Starred values were filed as active, the others as inactive; [ ] = another dose, or the depositor's remark. Rows were chosen to be rich in hits. Some 4.4% of all compounds tested hit in one or more screens of this group. Unless noted, calls follow the shape of the dose curve; as a rule, active = well fitted curve in the direction sought with a large enough effect; inconclusive = small, poorly fitted or top-dose-only effect, or another doubt; inactive = no such curve, though single readings can be large; an effect the other way counts as inactive or inconclusive. Unless noted, % is scaled to controls: 0 for no effect and ±100 for the full control effect; potency is read from the fitted curve at half-maximal effect.

`COc1ccccc1NC(=O)CSc1nnc(-c2nonc2NC(C)=O)n1-c1ccccc1` gave p53ts 32C tox -0.9% and p53ts 39C kill -4.1%.
COc1cccc(-c2noc(Cn3nc(C)c([N+](=O)[O-])c3C)n2)c1 was read as 12-hLO inh -17.5% and HPGD block 25.1µM*.
Cc1nc2c(OCc3ccccc3)cccn2c1CC#N was read as 12-hLO inh -5.1%, p53ts 32C tox -14.2%, p53ts 39C kill -12.6% and HPGD block -19.0%.
`CC1CCc2c(sc(N)c2C(=O)OC(C)C)C1` (stereo not drawn) gave 12-hLO inh -16.6% and HPGD block 28.2µM*.
Screening COc1cccc(N2CCN(C(=O)CCCn3c(=O)[nH]c4ccc(Br)cc4c3=O)CC2)c1 returned p53ts 32C tox 12.6µM* and p53ts 39C kill -17.0%.
For COC(=O)C1=C(CS(=O)(=O)c2ccc(C)cc2C)NC(=O)NC1c1ccc(C)cc1 (stereo not drawn) the results were p53ts 32C tox -9.1% and p53ts 39C kill inconclusive.
Screening COc1ccc(-c2cc(C(=O)NCCc3ccccc3)c3c(-c4ccccc4)[nH]nc3n2)cc1OC returned p53ts 32C tox inconclusive and p53ts 39C kill 12.6µM*.
For CC(CNC(=O)c1ccc2c(c1)nc1n2CCCCC1)c1ccccc1 (stereo not drawn) the results were p53ts 32C tox inconclusive and p53ts 39C kill 12.6µM*.
Screening Cc1ccccc1-n1c(-c2ccncc2)n[nH]c1=S returned 12-hLO inh -0.4%, p53ts 32C tox -0.1%, p53ts 39C kill 8.6% and HPGD block inconclusive.
Screening CCCCNC(=O)c1ccc(Cc2nc3ccccc3[nH]2)cc1 returned 12-hLO inh 4.0%, p53ts 32C tox -6.9%, p53ts 39C kill -2.4% and HPGD block -5.0%.
For Cc1ccccc1OCC(=O)Nc1ccc(C(N)=O)cc1 the results were 12-hLO inh -4.5% and HPGD block -7.7%.
For Cc1ccccc1CCNC(=O)c1ccc2c(c1)nc1n2CCOC1 the results were p53ts 32C tox 7.94µM* and p53ts 39C kill 6.31µM*.
For COC(=O)c1ccccc1SC1CC(=O)N(c2ccccc2)C1=O (stereo not drawn) the results were 12-hLO inh 6.0% and HPGD block 14.1µM*.
Screening Cc1cc(C)c(NC(=O)Cn2c(=O)n(Cc3ccc(C(=O)NCc4ccco4)cc3)c(=O)c3sccc32)c(C)c1 returned p53ts 32C tox inconclusive and p53ts 39C kill 25.1µM*.
N#C/C(C(=O)c1ccccc1)=C1/SC=C(N)N1c1ccccc1 was read as 12-hLO inh -9.5%, p53ts 32C tox -3.6%, p53ts 39C kill -9.9% and HPGD block 20µM*.
COc1ccc(CCNC(=O)c2cc3c(=O)oc4ccc(C)cc4c3s2)cc1OC was read as p53ts 32C tox 6.4% and p53ts 39C kill -7.9%.
O=C1c2ccccc2C(Nc2ccc3c(c2)OCO3)N1Cc1ccc2c(c1)OCO2 (stereo not drawn) was read as 12-hLO inh -22.1%, p53ts 32C tox 0.7%, p53ts 39C kill -3.3% and HPGD block inconclusive.
Cc1cc(Nc2cccc(C(F)(F)F)c2)nc2ccc(NC(=O)c3cccnc3)cc12 was read as p53ts 32C tox 12.6µM*.
O=C(CSc1ccccc1C(=O)NCc1ccccc1)NC1CCCCCCC1 was read as 12-hLO inh -2.5%, p53ts 39C kill -9.6% and HPGD block 20µM*.
Cc1ccc(N(C)C(CNS(=O)(=O)c2ccccc2)c2ccccc2)cc1 (stereo not drawn) was read as p53ts 32C tox 12.5% and p53ts 39C kill inconclusive.
Screening N#CC1=C2SCN(Cc3ccco3)CN2C(=O)CC1c1ccc(Cl)cc1 (stereo not drawn) returned 12-hLO inh inconclusive, p53ts 32C tox -1.1%, p53ts 39C kill 8.7% and HPGD block 11.2µM*.
c1cncc(CNc2ncncc2-c2ccc3c(c2)OCO3)c1 was read as 12-hLO inh 0.9%, p53ts 32C tox 8.9%, p53ts 39C kill -0.4% and HPGD block inconclusive.
`O=C(O)c1ccc(-c2ccccc2C(F)(F)F)o1` gave 12-hLO inh -1.6%, p53ts 32C tox -1.1%, p53ts 39C kill 10.8% and HPGD block -7.4%.
For COc1cccc(-c2cc(=O)c3ccc(OC)cc3o2)c1 the results were 12-hLO inh 0.0%, p53ts 32C tox -12.5%, p53ts 39C kill -16.2% and HPGD block inconclusive.
`COc1ccc([C@@H](Nc2ccccn2)c2cc(C(C)(C)C)cc(C(C)(C)C)c2O)cc1` gave 12-hLO inh -1.1%[11.4 µM], p53ts 32C tox 2.3%[9.22 µM], p53ts 39C kill 9.2%[9.22 µM] and HPGD block -2.4%.
`CC(=O)c1nnn(-c2ccc(C)cc2Cl)c1C` gave p53ts 32C tox 6.7% and p53ts 39C kill 4.7%.
`COc1ccc(-c2[nH]nc3nc(-c4cc(OC)c(OC)c(OC)c4)cc(C(=O)O)c23)cc1` gave p53ts 32C tox -17.2% and p53ts 39C kill inconclusive.
Screening Cc1ccc(NC(=O)CSc2[nH]c(=O)ncc2C)cc1 returned p53ts 32C tox 0.1µM* and p53ts 39C kill 10µM*.
CCCC(=O)OCCNc1cc(SCc2ccco2)c2nonc2c1[N+](=O)[O-] was read as 12-hLO inh -24.9% and HPGD block inconclusive.
Screening CCOc1ccc(NC(=O)Cn2c(=O)oc3ccccc32)cc1 returned 12-hLO inh -6.3% and HPGD block 10µM*.
For COc1cc(C(=O)N2CCN(c3ccc(Nc4ccccc4)nn3)CC2)cc(OC)c1OC the results were p53ts 32C tox -2.3% and p53ts 39C kill -10.7%.
CCCC(C)c1nnc(NC(=O)c2cc(C(=O)OC)cc([N+](=O)[O-])c2)s1 (stereo not drawn) was read as 12-hLO inh -2.4% and HPGD block 11.2µM*.
Screening NC(N)=N[C@H](CCC(=O)O)C(=O)O returned 12-hLO inh -2.4%, p53ts 32C tox 12.8% and p53ts 39C kill 5.6%.
`COc1ccc(NC(=O)c2cnc[nH]2)cc1` gave p53ts 32C tox 7.94µM* and p53ts 39C kill 12.6µM*.
`O=S(=O)(Cc1ccccc1)N1CCCCC1` gave 12-hLO inh -6.2% and HPGD block 31.6µM*.
`CCCCn1c(NC(=O)c2ccccc2)c(C#N)c2nc3ccccc3nc21` gave 12-hLO inh inconclusive, p53ts 32C tox inconclusive and p53ts 39C kill 6.31µM*.
Brc1ccc(Nc2c3c(nc4nncn24)CCC3)cc1 was read as p53ts 32C tox -1.5% and p53ts 39C kill -6.9%.
For Clc1ccc(OCCCc2nc(-c3ccncc3)no2)c(Cl)c1 the results were 12-hLO inh -15.2% and HPGD block 28.2µM*.
CC1CCc2nc(NC(=O)Cc3cccs3)sc2C1 (stereo not drawn) was read as 12-hLO inh -7.7%, p53ts 32C tox -9.0%, p53ts 39C kill -19.4% and HPGD block -24.4%.
Screening COc1ccc(-n2c(SCC(N)=O)nnc2-c2ccc(NS(=O)(=O)c3ccc(C)cc3)cc2)cc1 returned 12-hLO inh -15.8% and HPGD block 22.4µM*.
